# Compound activity (PubChem BioAssay)
# Hits are enriched below; roughly 8.1% of the tested compounds scored in any of these assays.
# KB-V1 cytotox: kills drug-selected multidrug resistant KB-V1 cells; KB-V1 MDR cells viability, CellTiter-Glo, 72 h; Potency, µM (doses to about 46.1 µM), hits mostly cytotoxic; hit rate 3.4% among 400,000; note: nearly all actives have a fitted effect of over 60% in size
#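 Luminescent ATP read-out (CellTiter-Glo, 10 min) measures survival of drug-selected KB-V1 MDR cells after 72 h, 37 degrees C compound exposure. Medium: phenol-red-free DMEM, 10% FBS. Values from fitted concentration-response curves.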
# SW480 rerep: induces DNA re-replication in SW480 colon adenocarcinoma cells. SW480 DNA re-replication, Hoechst DNA content imaging, 48 h. Potency, µM (series often up to 46.1 µM), hits mostly activators. hit rate 1.8% among 340,000; note: nearly all actives have a fitted effect of over 55% in size
#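 First, 250 cells per well were seeded. Next, compound or vehicle (23 nL) was pinned in, plates sat 48 hr at 37 C. Finally Hoechst was added for 40 min before fluorescence scanning.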
# ELG1 repair inh: inhibitors of ELG1-dependent DNA repair in HEK293T cells | Potency, µM (highest dose often 46.1 µM), hits mostly inhibitors | HEK293T ELG1-luciferase reporter, luminescence, 16 h; DNA damage induced by 5-fluorouridine | hit rate 2.3% among 330,000 | AID 504467; note: nearly all actives have a fitted effect of over 55% in size
#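 In this reporter screen, reduction of luminescence relative to DMSO vehicle indicated activity. Compounds and 5-fluorouridine were added together to 2,000 cells per well, incubated for 16 hr at 37 °C, then developed with ONE-Glo.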
# KB-3-1 cytotox: kills parental KB-3-1 adenocarcinoma cells; KB-3-1 viability, CellTiter-Glo ATP luminescence, 72 h; Potency, µM (highest dose often 46.1 µM), most hits filed as cytotoxic; AID 1347075; hit rate 1.4% among 400,000; note: nearly all actives have a fitted effect of over 60% in size
#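 Multi-concentration cytotoxicity screen in KB-3-1 cells grown in DMEM lacking phenol red with 10% FBS. After 72 h at 37 °C with compound, ATP-dependent luminescence was recorded.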
# MCF10A rereplic: induces DNA re-replication in MCF 10a normal breast cells; MCF 10A DNA re-replication, Hoechst nuclear intensity, 48 h; Potency, µM (highest dose often 46.1 µM), usual class: activators; hit rate 2.9% among 350,000; AID 624296; note: nearly all actives have a fitted effect of over 50% in size
# A number is an active result; . = inactive; ? = inconclusive; / = not tested or not shown; ! = not confirmed by another sample; [ ] = dose if it differs, or a comment. Calls come from the whole dose curve; as a rule, active = well fitted curve in the direction sought with a large enough effect; inconclusive = small, poorly fitted or top-dose-only effect, or another doubt; inactive = no such curve, though single readings can be large; an effect the other way counts as inactive or inconclusive.
SMILES,KB-V1 cytotox,SW480 rerep,ELG1 repair inh,KB-3-1 cytotox,MCF10A rereplic
NC(=O)COc1cc2oc(=O)c3c(c2cc1Cl)CCCC3,8.2µM,.,?,.,.
COc1cccc(C(=O)NNC(=O)C(=O)Nc2cccc(Cl)c2C)c1,.,23µM,.,.,.
COc1ccc(Cn2c(O)c(/C=N/NC(=O)c3cccnc3)c3ccccc3c2=O)cc1,.,?,18µM,.,?
CCOC(=O)c1nc(S(C)(=O)=O)ncc1Cl,.,?,?,.,.
COC(=O)[C@@]1(Cc2ccc(OC)cc2)[C@H]2c3cc(C(=O)N4CCCC4)n(Cc4ccccc4)c3C[C@H]2CN1C(=O)c1ccccc1,10µM,/,/,?,/
Cc1ccnc(SCC(=O)Nc2sc3c(c2C#N)CCC(C(C)(C)C)C3)n1 (stereo unspecified),13µM,.,?,?,?
CC(C)CCNC(=O)c1ccccc1SCC(=O)NC1CCCCCCC1,5.8µM,.,?,.,.
CCCCNC(=O)O[C@@H]1C[C@@H]2CCN3C(=O)CCC[C@H]([C@H]1CC)[C@H]23,21µM!,.,.,.,.
CCCNCC(O)Cn1c2ccccc2n2c(=O)cc(C)c(C#N)c12 (stereo unspecified),?,.,?,.,.
Cc1ccc(NC(=O)CCCN2C(=O)C(c3ccccc3)Oc3cccnc32)c(C)c1 (stereo unspecified),.,/,/,.,/
COc1ccc(Cn2c(O)c(C=Nc3ccc(OC)cc3)c3ccccc3c2=O)cc1,.,.,.,.,.
COC(=O)c1scc(C)c1NC(=O)Cc1ccccc1,.,.,.,.,.
Cc1cc(C(F)(F)F)c(C#N)c(SCC(=O)Nc2nc3ccccc3s2)n1,?,/,?,.,?
Cc1cc(C)cc(C(=O)N2CC(=O)Nc3ccccc32)c1,3.26µM,0.731µM,.,?,?
NS(=O)(=O)c1ccc(NC(=O)/C(=C/c2ccncc2)NC(=O)c2ccccc2)cc1,.,.,.,.,.
O=C1CN2CCC1C/C2=C\c1ccnc2c(Cl)cccc12 (stereo unspecified),.,.,10µM,.,.
CCCOc1ccc(/C=N/Nc2ccc(C(=O)O)cc2)c(OCCC)c1,.,?,?,.,7.3µM
COc1ccc(C(=O)C2CCCN(C(=O)c3noc4c3CCCC4)C2)c(C)c1 (stereo unspecified),.,.,26µM,.,?
N#C/C(=C\c1ccc(OC(F)F)cc1)C(=O)N1CCCCC1,.,.,.,.,13µM
Cc1nnc(NC(=O)c2ccc(S(=O)(=O)N3CCCCC3C)cc2)o1 (stereo unspecified),?,.,.,.,.
Cc1[nH]c2ccccc2c1SCC(=O)N1CCCCC1,.,.,.,.,5.8µM
Cn1cnc([N+](=O)[O-])c1S(=O)(=O)c1cccc(Cl)c1,?,5.8µM,?,?,3.7µM
CCC1CCCCN1C(=O)c1cc2c(=O)n3cccc(C)c3nc2s1 (stereo unspecified),.,.,.,.,?
Cc1cccn2c(=O)c3cc(C(N)=S)c(=N)n(CCCOC(C)C)c3nc12,.,.,?,?,?
Cc1cc(N2CCN(C)CC2)nc2ccc(NC(=O)c3ccc(Br)o3)cc12,?,.,.,?,.
SMILES,KB-V1 cytotox,SW480 rerep,ELG1 repair inh,KB-3-1 cytotox,MCF10A rereplic
COc1ccc(OC)c(C2CC(=O)c3c([nH]c(C(=O)OCC4CCCO4)c3C)C2)c1 (stereo unspecified),?,?,10.3µM,9.2µM,14.6µM
COc1ccc(/C=N/OCC(=O)N=Nc2c(O)[nH]c3ccc(Br)cc23)cc1OC,.,.,13µM,.,?
CCCCNC(=S)Nc1ccc([N+](=O)[O-])cc1,?,.,.,?,18µM
Cc1c(N2C(=O)C(C)SC23C(=O)Nc2ccccc23)c(=O)n(-c2ccccc2)n1C (stereo unspecified),.,.,.,.,.
COC(=O)c1ccc(CSc2nc3ccc(C)cc3[nH]2)o1,?,.,.,.,.
O=C(NCCCO)C(=O)Nc1ccc2c(c1)N(S(=O)(=O)c1cccs1)CCC2,.,.,.,.,.
Cn1c(-c2nonc2N)nc2ccccc21,.,.,.,.,.
Cc1cccc(-c2cc(C(=O)NCc3ccccn3)c3ccccc3n2)c1,5.8µM,.,16.4µM,.,.
CN(Cc1ccccc1)c1ccc(/C=C/c2sc3ccccc3[n+]2C)cc1,.,/,/,?,/
CCCCNc1c(-c2cccc(SC(C)CC)c2)nc2ccc(Cl)cn12 (stereo unspecified),?,.,.,?,?
COc1ccccc1CNc1ncnc2onc(-c3ccc(Cl)cc3)c12,.,/,/,.,/
CN(C)CCNc1ncnc2c1sc1nc(N3CCOCC3)c3c(c12)CC(C)(C)SC3,?,?,.,?,21µM
CCOC(=O)N1CCN(c2ccc(C(=O)c3cccc(F)c3)cc2)CC1,?,.,?,.,.
COCCCn1c(=NC(=O)c2ccccc2)c(C#N)cc2c(=O)n3cccc(C)c3nc21,.,.,?,.,6.51µM
CSc1ccc(CCNC(=O)c2nn(C)c3c2CS(=O)(=O)c2ccccc2-3)cc1,.,.,26µM,.,.
CCOC(=O)N1CCN(C(=O)CSc2ccc(C(=O)OC)cc2[N+](=O)[O-])CC1,.,.,.,.,.
O=C1CN(C(=O)c2ccc(Br)o2)C(c2ccccc2)c2cc(F)ccc2N1 (stereo unspecified),.,.,18.4µM,.,.
CN1CCN(C(=S)NC(=O)c2ccc(-c3ccccc3)cc2)CC1,.,?,.,.,.
O=C(CSCc1ccccc1Br)N/N=C/c1ccc(OCC(=O)N2CCCCC2)cc1,.,/,26µM,.,.
C/C(=C\c1ccccc1)CN1CCN(C)CC1,.,.,.,.,.
C=CCOc1ccc(CN(C)CC(=O)Nc2ccc3c(c2)CCC3)cc1,.,.,.,.,.
COC(=O)c1nnn(-c2nonc2N)c1CN1CCc2ccccc21,?,.,?,23µM,.
CC(C)(C)c1cc(NC(=O)Nc2ccc(Cl)cc2Cl)no1,.,.,.,.,18µM
COc1ccccc1C(=O)NC(=O)COC(=O)c1cccc(NC(C)=O)c1,.,.,.,.,.
CN(c1ccc(C(=O)NCCSCc2c(F)cccc2Cl)cc1)S(C)(=O)=O,.,.,13µM,.,?
Cc1cc(C)c(C(=O)c2ccc(C(=O)N(C(C)C)C(C)C)cc2)c(C)c1,16µM,.,?,?,.
CC1C2=C(CC(C)(C)CC2=O)NC2=C1C(=O)CC(C)(C)C2,.,.,.,.,5.8µM
COc1cccc(CN(C)C(=O)CN2C(=O)NC3(CCCc4ccccc43)C2=O)c1 (stereo unspecified),20.6µM,.,.,.,.
N#Cc1ccc(NS(=O)(=O)c2ccc(-c3cnc(C4CC4)o3)cc2)cc1,.,/,/,.,/
